# Sampled rows, rich in hits. Any-hit rate of the full collection: about 4.1%.
# hcDAF12 agonist: H. contortus DAF-12 activation, primary screen; HEK293 hcDAF-12 lit1-tk-luc reporter, luminescence; 0% DMSO, 100% Δ7-dafachronic acid; activation, % at 6.8 µM; 1.4% of 370,000 active; AID 652067;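 active = activation above the mean of all tested compounds plus 3 SD, cut at about 5.5% in these data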
# ssDAF12 agonist: activates DAF-12 receptor from parasite S. stercoralis | HEK293 ssDAF-12/GRIP1 lit1-tk-luc reporter, luminescence; % of 3 µM dafachronic acid response | activation, % at 6.8 µM | 1% of 370,000 active | AID 652126;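 active = activation above the mean over all tested compounds plus 3 SD, cut at about 0.9% in these data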
# DAX1 inh-1: inhibitors of DAX1 repression of SF-1 activated StAR promoter; 1.1% of 370,000 active; HEK293T StAR-luciferase reporter, SF-1/DAX-1 repression relief; inhibition, % at 6.8 µM;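 active = inhibition above the mean over all tested compounds plus 3 SD, cut at about 3.6% in these data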;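 note: higher inhibition means more luminescence from relief of DAX-1 repression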
# hgDAF12 agonist: activates the H. glycines DAF-12 receptor ligand-binding domain. HEK293 GAL4-hgDAF12 UAS-luciferase reporter, agonist luminescence; normalized to butyrate control. activation, % at 6.8 µM. 1.8% of 370,000 active;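 active = activation above a cutoff set at the mean of all screened compounds plus 3 SD, cut at about 10% in these data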
# DAX1 inh-2: inhibitors of human orphan nuclear receptor DAX1 (NR0B1) | P51843 | HEK293 Gal4-DAX1 luciferase reporter, luminescence | inhibition, % at 6.75 µM | 0.99% of 340,000 active;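 active = inhibition above the mean over all tested compounds plus 3 SD, cut at about 4.2% in these data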;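 note: inhibition shows as a rise in luminescence from relieved DAX1 repression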
# DAX1 inh confirm: confirmation of human DAX1 (NR0B1) inhibitors | shares compounds with DAX1 inh-1 | HEK293T StAR-promoter luciferase reporter, SF-1/DAX-1 repression | inhibition, % at 6.8 µM | 87% of 2,400 active;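 active = inhibition above the average of every tested compound plus 3 SD, cut at about 3.8% in these data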;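 note: active compounds raise luminescence by relieving repression of the StAR reporter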
# SF1 AF2mut Luc: nonselective inhibitor or artifact in SF-1 mutant DAX1 counter-screen; shares compounds with DAX1 inh-1; HEK293 StAR-luciferase, SF-1 AF2 mutant, luminescence; inhibition, % at 6.8 µM; 78% of 2,400 active; AID 652136;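 active = inhibition above the mean of all tested compounds plus 3 SD, cut at about 3% in these data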
# LXRb hcDAF ctr: activates human LXR-beta, counter-screen for hcDAF-12 agonists | shares compounds with hcDAF12 agonist | HEK293 Gal4-LXR tk-luc reporter, luminescence, 24 h; normalized: DMSO 0%, positive control 100% | 3,400 tested, under 10 active | AID 743027 | activation, % at 6.8 µM;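 active = mean percent activation of the reporter above a cutoff set as the average over tested compounds plus their standard deviation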
# Target sequence (P55055 whole entry, looked up, the tested form may be a part): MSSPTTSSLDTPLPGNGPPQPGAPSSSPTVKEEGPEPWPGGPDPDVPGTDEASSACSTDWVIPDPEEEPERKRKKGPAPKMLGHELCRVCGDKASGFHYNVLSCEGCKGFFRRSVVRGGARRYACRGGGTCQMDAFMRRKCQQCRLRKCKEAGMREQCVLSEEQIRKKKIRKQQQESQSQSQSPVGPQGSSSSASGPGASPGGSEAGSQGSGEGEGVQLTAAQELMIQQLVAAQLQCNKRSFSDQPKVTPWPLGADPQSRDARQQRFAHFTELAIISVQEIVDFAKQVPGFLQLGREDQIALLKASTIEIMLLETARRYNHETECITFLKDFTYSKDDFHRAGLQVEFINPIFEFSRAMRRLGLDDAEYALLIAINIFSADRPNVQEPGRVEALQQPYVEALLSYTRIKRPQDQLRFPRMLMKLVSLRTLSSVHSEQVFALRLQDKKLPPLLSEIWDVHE
# hcDAF12 conf: hcDAF-12 agonism, confirmation assay; HEK293 hcDAF-12 lit1-tk-luc reporter, luminescence; % of Δ7-dafachronic acid response; shares compounds with hcDAF12 agonist; 61% of 3,400 active; AID 743032; activation, % at 6.8 µM;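 active = mean activation across triplicate tests above the threshold derived from the earlier primary screen, cut at about 5.5% in these data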
# hgDAF12 conf: confirmation of H. glycines DAF-12 agonists; shares compounds with hgDAF12 agonist; HEK293 GAL4-hgDAF12 luciferase reporter, agonist mode; percent of butyrate response; activation, % at 6.8 µM; 80% of 3,300 active;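 active = mean activation over triplicate wells above the hit cutoff derived from the earlier primary screen, cut at about 11% in these data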
# LXRb DAF12 ctr: LXR-beta agonism as DAF-12 counter-screen; shares compounds with hgDAF12 agonist; HEK293 Gal4-LXR luciferase reporter, 24 h; activation, % at 6.8 µM; 3,300 tested, under 10 active;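 active = mean activation of the triplicate above a set limit carried over from the primary screen, none filed active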
# A number is an active result; 0 = inactive; - = no result shown; ! = a repeat was not active.
SMILES,hcDAF12 agonist,ssDAF12 agonist,DAX1 inh-1,hgDAF12 agonist,DAX1 inh-2,DAX1 inh confirm,SF1 AF2mut Luc,hgDAF12 conf,LXRb DAF12 ctr,others
Cc1cc2nn(-c3cccc4ccccc34)nc2cc1N,0,0,0,0,0,-,-,-,-,
Cc1ccnc(NC(=O)COc2ccccc2[N+](=O)[O-])c1,7.4,1.1,4.9,14.3,0,12.5,5.2,11.5,0,LXRb hcDAF ctr=0;hcDAF12 conf=0
CCOC(=O)c1c(N)sc(C(=O)Nc2ccccc2F)c1C,6.7,0,9.3,19,4.4,14,7.1,19,0,LXRb hcDAF ctr=0;hcDAF12 conf=8.5
COc1ccc(-n2ncc3c(NCC(C)C)ncnc32)cc1,9.8,0,5.0,11,0,13,4.1,-,-,LXRb hcDAF ctr=0;hcDAF12 conf=5.7
Cc1ccc(NC(=O)c2ccn(C)n2)c(Br)c1,0,0,5.9,15,0,13,8.8,16,0,
O=C1C(=Cc2ccc(F)cc2)CCc2ccccc21,7.9,0,9.5,22.5,-,7.4,3.3,17.0,0,LXRb hcDAF ctr=0;hcDAF12 conf=0
Cc1cccc(-n2ncc3c(NC4CCCCC4)ncnc32)c1,7.8,0,6.8,25,0,13,7.5,12,0,LXRb hcDAF ctr=0;hcDAF12 conf=6.2
N#Cc1cnc2cc(-c3ccccc3)nn2c1N,0,0,0,0,-,-,-,-,-,
CN(C)c1ccc(CNc2nc3ccccc3n2C)cc1,0,0,4.8,15,0,8.6,6.9,17,0,
O=C(N/N=C/c1c[nH]c2ccccc12)c1cccc(O)c1,0,0,0,0,0,-,-,-,-,
COc1ccccc1CCC(=O)N(C)CC(=O)Nc1ccc(Cl)c(C(F)(F)F)c1,0,0,0,0,0,-,-,-,-,
Cc1csc(-c2nc3ccccc3n2C(C(=O)NC(C)(C)C)c2cc3ccccc3o2)c1 (stereo unspecified),9.4,1.9,11,16,-,6.6,6.0,18,0,LXRb hcDAF ctr=0;hcDAF12 conf=11
CCN(CC)CCn1c(NC(=O)c2ccc(C(F)(F)F)cc2)nc2ccccc21,0,0,0,0,0,-,-,-,-,
Cn1cccc1CNC(=O)Nc1ccc(Cl)c(Cl)c1,0,0,0,0,0,-,-,-,-,
C/C(=N\NC(=O)c1cccc2ccccc12)c1ccccn1,0,0,0,0,0,-,-,-,-,
COc1ccc(C2=Nc3ccccc3N(C(=O)c3ccc4ncccc4c3)C2C(=O)NC(C)(C)C)cc1 (stereo unspecified),11.1,1.3,5.5,23.0,-,10.8,5.8,15.3,0,LXRb hcDAF ctr=0;hcDAF12 conf=11.8
COc1ccc(/C=N/NC(=O)CN2CCCC2)cc1,0,0,0,0,0,-,-,-,-,
CCOC(=O)C1CCCN(C(=O)c2ccc3ccccc3c2)CC1 (stereo unspecified),0,0,0,0,-,-,-,-,-,
COc1ccc(CNC(=O)[C@H](CCSC)NC(=O)N2CCn3c2nc2ccccc23)cc1,0,0,0,0,0,-,-,-,-,
Cc1cccc(-n2ncc3c(N4CCCC4)ncnc32)c1,0,0,7.4,18,0,16,6.9,16,0,
CCOc1ccc(/C=C2\CCc3ccccc3C2=O)cc1,0,0,0,0,0,-,-,-,-,
COc1ccc2c(c1)CN1C(=O)N(Cc3ccccc3)S(=O)(=O)CC21 (stereo unspecified),0,0,0,0,-,-,-,-,-,
COc1ccc(-c2ccc(C(=O)Nc3ccccc3)c3occc23)c(C)c1,0,0,6.7,20.0,-,10.4,4.2,11.1,0,
COc1ccc(Cl)c(-c2cc(C(=O)Nc3ccccc3)[nH]n2)c1,6.5,0,7.0,18,-,6.7,5.2,19,0,
COc1ccc(/C=C2\SC(=O)N(CCNC(=O)C3CC4C=CC3C4)C2=O)cc1 (stereo unspecified),0,0,5.5,20.6,0,8.6,4.3,23.1,0,
SMILES,hcDAF12 agonist,ssDAF12 agonist,DAX1 inh-1,hgDAF12 agonist,DAX1 inh-2,DAX1 inh confirm,SF1 AF2mut Luc,hgDAF12 conf,LXRb DAF12 ctr,others
O=C(Nc1cccc([N+](=O)[O-])c1)c1ccccc1,0,0,0,0,0,-,-,-,-,
O=C(O)c1ccc(O)cc1O,0,0,0,0,0,-,-,-,-,
Cc1nn2c(-c3ccc(F)cc3)ccnc2c1Cl,0,0,0,0,0,-,-,-,-,
OC(c1ccccc1)c1nc(-c2cc3ccccc3o2)cs1 (stereo unspecified),0,0,6.9,17,-,11,6.4,15,0,
COc1ccc([C@H]2Cc3cc(O)cc(O)c3C(=O)O2)cc1O,14.1,2.3,5.2,18.1,0,20.0,12.7,25.2,0,LXRb hcDAF ctr=0;hcDAF12 conf=10.7
Cc1ccc(C(=O)NCc2ccc(F)cc2)s1,0,0,0,0,0,-,-,-,-,
O=C(NCCSc1ccccn1)c1ccc(Cl)cc1,0,0,4.5,20.9,0,10.2,4.8,16.3,0,
Cc1ccc(NC(=S)N/C(=N/S(=O)(=O)c2ccccc2)c2ccccc2)cc1,0,0,5.6!,18.1!,0,0,0,12.5,0,

# Assay outcomes deposited in PubChem by The Scripps Research Institute Molecular Screening Center.
